Test results as given in PubChem BioAssay AID743343 (Broad Institute, 2014).
Potency and affinity values are given separately. The source made the active and inactive calls. No rule for the calls is given here.

These compounds were tested on Drosophila melanogaster bursicon receptor LGR2 (rickets) (assay: LGR2 antagonists, dose response, cell-based, HEK293, CRE-luciferase reporter, cherry pick, set 2 (AID 743343)). Settings: bursicon-induced cAMP antagonist; series mostly up to 35 µM.

outcome, inactive:
Cc1noc2ncnc(Sc3ccc(Br)cc3)c12
O=C(O)CSc1cc(NS(=O)(=O)c2cccc([N+](=O)[O-])c2)c2ccccc2c1O
CCCCOc1cc(NCc2ccccc2)c2ncn(C(C)C)c2c1
Cc1ccc(S(=O)(=O)Nc2ccc3c(c2)CC(=O)N([C@H](C)CO)C[C@H](C)[C@H](CN(C)Cc2ccc(Cl)c(Cl)c2)O3)cc1
CCC(=O)N(C)C[C@H]1Oc2cc(C#CCC(C)C)ccc2S(=O)(=O)N([C@H](C)CO)C[C@@H]1C
C[C@@H]1CN([C@H](C)CO)C(=O)Cc2cc(NC(=O)CCC(F)(F)F)ccc2O[C@@H]1CN(C)CC1CCCCC1
COc1ccc(CCNC(=O)C2CCN(S(=O)(=O)c3ccc(Cl)cc3)CC2)cc1OC
COCC(=O)N[C@@H]1CC[C@@H](CC(=O)NCc2ccccc2OC)O[C@@H]1CO
Cc1cccn2c(CNCC3(c4ccccc4)CCCC3)c(C(=O)N3CCOCC3)nc12
CC(=O)N1CCc2cc(S(=O)(=O)C(C)CC(=O)NCc3ccco3)ccc21 (centres undefined)
COc1ccc(-c2nc(N)n(C(=O)c3cccs3)n2)cc1
CC(C)c1ccc(NC(=O)N2CCN(S(=O)(=O)c3ccccc3)CC2)cc1
c1ccc(COc2cccc(-c3cc4nc(NCCCn5ccnc5)ccn4n3)c2)cc1
O=C(NCCOc1ccccc1)[C@@H]1CCCN1C(=O)c1cccs1
CCOC(=O)Nc1ccc(N2CCOCC2)c(S(=O)(=O)Nc2ccc(Cl)cc2)c1
C[C@@H]1CN([C@@H](C)CO)C(=O)c2cccc(NC(=O)Nc3ccc(C(F)(F)F)cc3)c2O[C@H]1CN(C)C(=O)Nc1cccc2ccccc12
CN(c1ccccc1)S(=O)(=O)c1cccc(NC(=O)c2cc(=O)c3ccccc3o2)c1
CCOC(=O)C(C)N1c2cccc3cccc(c23)S1(=O)=O (centres undefined)
C[C@@H]1CN([C@H](C)CO)C(=O)c2cc(NC(=O)Nc3cccc4ccccc34)ccc2O[C@@H]1CN(C)C(=O)Nc1ccccc1
COc1ccc(-c2noc(CCC(=O)N3CCN(c4ccc(Cl)cc4)CC3)n2)cc1
COc1cc(NC2CCCCC2O)c2nc(-c3ccc(Cl)cc3)ccc2c1 (centres undefined)
Cn1nnnc1Sc1ncnc2scc(-c3ccccc3C(F)(F)F)c12
C=CCn1c(SCC(=O)Nc2ncc(Cc3ccc(C)c(Cl)c3)s2)nnc1-c1ccncc1
C[C@H](CO)N1C[C@H](C)[C@H](CN(C)Cc2ccccc2)Oc2c(NS(=O)(=O)c3cn(C)cn3)cccc2C1=O
C[C@H]1CN([C@@H](C)CO)C(=O)Cc2cc(NC(=O)Nc3ccc(F)cc3)ccc2O[C@H]1CN(C)CC1CCCCC1
O=[N+]([O-])c1cc(S(=O)(=O)N2CCCCCC2)ccc1Cl
CCOc1cccc2sc(Nc3nc4ccc(NC(C)=O)cc4s3)nc12
CCCCN(Cc1ccccc1)S(=O)(=O)c1cc2c(cc1Br)CC(C)N2C(C)=O (centres undefined)
COc1cccc(-c2ccc(C3[C@@H]4CN(C(=O)C5CC5)C[C@H]3N4)cc2)c1 (some centres undefined)
C[C@H](CO)N1C[C@H](C)[C@@H](CN(C)S(=O)(=O)c2cccs2)Oc2c(cccc2N(C)C)C1=O
CCOC(=O)C1=CCN(S(=O)(=O)c2ccccc2C)C1c1cccc(C)c1 (centres undefined)
COc1cccc(C(=O)Nc2ccc3c(c2)OC[C@@H](C)N(CC2CC2)C[C@H](C)[C@H](OC)CN(C)C3=O)c1
O=C(C[C@H]1C=C[C@@H](NC(=O)C2CCC2)[C@H](CO)O1)NCCCN1CCOCC1
Cn1c(=O)c2cc(NC(=O)NCc3ccccc3)ccc2n1C/C=C/c1ccccc1
O=C(CSc1ncnc2[nH]ncc12)Nc1nc(-c2ccc(F)c(F)c2)cs1
COc1ccccc1CCn1cnc(-c2ccccc2OC)c1C(C)C
COc1ccc2[nH]c3c(c2c1)CCN1C(=O)N([C@@H](C)C(=O)NCc2ccc(C)cc2)C(=O)[C@]31C
C[C@@H]1CN([C@H](C)CO)C(=O)c2c(c3ccccc3n2C)-c2ccccc2CO[C@H]1CN(C)S(=O)(=O)c1cn(C)cn1
CC(C)N(C(=O)COC(=O)c1ccccc1C(=O)c1ccc(Cl)c([N+](=O)[O-])c1)C(C)C
